{"source": "paper PMC9911399", "about": "“Two distinct binding modes provide the RNA-binding protein RbFox with extraordinary sequence specificity”", "binders": {"B1": {"name": "GGGGCCG (DNA:RNA)", "RNA": "GGGAGACCGGAAUUCAGAUUGUCCGGGGCCGUUAAAUCCCGUCGUAGCCACCA", "DNA 1": "CAATCTGAATTCCGGTCTCCC", "DNA 2": "TGGTGGCTACGACGGGATT"}, "B2": {"name": "GGGGCCC (DNA:RNA)", "RNA": "B1 RNA with G31C", "DNA 1": "CAATCTGAATTCCGGTCTCCC", "DNA 2": "TGGTGGCTACGACGGGATT"}, "B3": {"name": "CGGCCUG (DNA:RNA)", "RNA": "B1 RNA with G25C, G28C, C30U", "DNA 1": "CAATCTGAATTCCGGTCTCCC", "DNA 2": "TGGTGGCTACGACGGGATT"}, "B4": {"name": "GGGGGCC (DNA:RNA)", "RNA": "B1 RNA with C29G, G31C", "DNA 1": "CAATCTGAATTCCGGTCTCCC", "DNA 2": "TGGTGGCTACGACGGGATT"}, "B5": {"name": "GGGCCGU (DNA:RNA)", "RNA": "B1 RNA with G28C, C30G, G31U", "DNA 1": "CAATCTGAATTCCGGTCTCCC", "DNA 2": "TGGTGGCTACGACGGGATT"}, "B6": {"name": "GGGCCCU (DNA:RNA)", "RNA": "B1 RNA with G28C, G31U", "DNA 1": "CAATCTGAATTCCGGTCTCCC", "DNA 2": "TGGTGGCTACGACGGGATT"}, "B7": {"name": "CGGGCCC (DNA:RNA)", "RNA": "B1 RNA with G25C, G31C", "DNA 1": "CAATCTGAATTCCGGTCTCCC", "DNA 2": "TGGTGGCTACGACGGGATT"}, "B8": {"name": "GGGCCUG (DNA:RNA)", "RNA": "B1 RNA with G28C, C30U", "DNA 1": "CAATCTGAATTCCGGTCTCCC", "DNA 2": "TGGTGGCTACGACGGGATT"}, "B9": {"name": "CGGGCCG (DNA:RNA)", "RNA": "B1 RNA with G25C", "DNA 1": "CAATCTGAATTCCGGTCTCCC", "DNA 2": "TGGTGGCTACGACGGGATT"}, "B10": {"name": "CACCUAU (DNA:RNA)", "RNA": "GGGAGACCGGAAUUCAGAUUGUCCCACCUAUUUAAAUCCCGUCGUAGCCACCA", "DNA 1": "CAATCTGAATTCCGGTCTCCC", "DNA 2": "TGGTGGCTACGACGGGATT"}, "B11": {"name": "AAGUACA (DNA:RNA)", "RNA": "B1 RNA with G25A, G26A, G28U, C29A, G31A", "DNA 1": "CAATCTGAATTCCGGTCTCCC", "DNA 2": "TGGTGGCTACGACGGGATT"}, "B12": {"name": "UGCGGAA (DNA:RNA)", "RNA": "B10 RNA with C25U, A26G, C28G, U29G, U31A", "DNA 1": "CAATCTGAATTCCGGTCTCCC", "DNA 2": "TGGTGGCTACGACGGGATT"}, "B13": {"name": "UCAUCGU (DNA:RNA)", "RNA": "B10 RNA with C25U, A26C, C27A, C28U, U29C, A30G", "DNA 1": "CAATCTGAATTCCGGTCTCCC", "DNA 2": "TGGTGGCTACGACGGGATT"}, "B14": {"name": "AUAAGUU (DNA:RNA)", "RNA": "B10 RNA with C25A, A26U, C27A, C28A, U29G, A30U", "DNA 1": "CAATCTGAATTCCGGTCTCCC", "DNA 2": "TGGTGGCTACGACGGGATT"}, "B15": {"name": "UGAGCCA (DNA:RNA)", "RNA": "B1 RNA with G25U, G27A, G31A", "DNA 1": "CAATCTGAATTCCGGTCTCCC", "DNA 2": "TGGTGGCTACGACGGGATT"}, "B16": {"name": "ACAUCCA (DNA:RNA)", "RNA": "B1 RNA with G25A, G26C, G27A, G28U, G31A", "DNA 1": "CAATCTGAATTCCGGTCTCCC", "DNA 2": "TGGTGGCTACGACGGGATT"}, "B17": {"name": "UUUGAUA (DNA:RNA)", "RNA": "B1 RNA with G25U, G26U, G27U, C29A, C30U, G31A", "DNA 1": "CAATCTGAATTCCGGTCTCCC", "DNA 2": "TGGTGGCTACGACGGGATT"}, "B18": {"name": "UGUGGAC (DNA:RNA)", "RNA": "B1 RNA with G25U, G27U, C29G, C30A, G31C", "DNA 1": "CAATCTGAATTCCGGTCTCCC", "DNA 2": "TGGTGGCTACGACGGGATT"}, "B19": {"name": "UGGAGAC (DNA:RNA)", "RNA": "B1 RNA with G25U, G28A, C29G, C30A, G31C", "DNA 1": "CAATCTGAATTCCGGTCTCCC", "DNA 2": "TGGTGGCTACGACGGGATT"}, "B20": {"name": "CGGACUG (DNA:RNA)", "RNA": "B1 RNA with G25C, G28A, C30U", "DNA 1": "CAATCTGAATTCCGGTCTCCC", "DNA 2": "TGGTGGCTACGACGGGATT"}, "B21": {"name": "GGGACCG (DNA:RNA)", "RNA": "B1 RNA with G28A", "DNA 1": "CAATCTGAATTCCGGTCTCCC", "DNA 2": "TGGTGGCTACGACGGGATT"}, "B22": {"name": "AGGACUG (DNA:RNA)", "RNA": "B1 RNA with G25A, G28A, C30U", "DNA 1": "CAATCTGAATTCCGGTCTCCC", "DNA 2": "TGGTGGCTACGACGGGATT"}, "B23": {"name": "GGGACUG (DNA:RNA)", "RNA": "B1 RNA with G28A, C30U", "DNA 1": "CAATCTGAATTCCGGTCTCCC", "DNA 2": "TGGTGGCTACGACGGGATT"}, "B24": {"name": "UGGACUG (DNA:RNA)", "RNA": "B1 RNA with G25U, G28A, C30U", "DNA 1": "CAATCTGAATTCCGGTCTCCC", "DNA 2": "TGGTGGCTACGACGGGATT"}, "B25": {"name": "GGACUGU (DNA:RNA)", "RNA": "B10 RNA with C25G, A26G, C27A, A30G", "DNA 1": "CAATCTGAATTCCGGTCTCCC", "DNA 2": "TGGTGGCTACGACGGGATT"}, "B26": {"name": "CAGACUG (DNA:RNA)", "RNA": "B1 RNA with G25C, G26A, G28A, C30U", "DNA 1": "CAATCTGAATTCCGGTCTCCC", "DNA 2": "TGGTGGCTACGACGGGATT"}, "B27": {"name": "CCUGGCU (DNA:RNA)", "RNA": "B10 RNA with A26C, C27U, C28G, U29G, A30C", "DNA 1": "CAATCTGAATTCCGGTCTCCC", "DNA 2": "TGGTGGCTACGACGGGATT"}, "B28": {"name": "AGGUGAU (DNA:RNA)", "RNA": "B10 RNA with C25A, A26G, C27G, C28U, U29G", "DNA 1": "CAATCTGAATTCCGGTCTCCC", "DNA 2": "TGGTGGCTACGACGGGATT"}, "B29": {"name": "UUCGAUU (DNA:RNA)", "RNA": "B10 RNA with C25U, A26U, C28G, U29A, A30U", "DNA 1": "CAATCTGAATTCCGGTCTCCC", "DNA 2": "TGGTGGCTACGACGGGATT"}, "B30": {"name": "GUUUGCU (DNA:RNA)", "RNA": "B1 RNA with G26U, G27U, G28U, C29G, G31U", "DNA 1": "CAATCTGAATTCCGGTCTCCC", "DNA 2": "TGGTGGCTACGACGGGATT"}, "B31": {"name": "AACGCCU (DNA:RNA)", "RNA": "B10 RNA with C25A, C28G, U29C, A30C", "DNA 1": "CAATCTGAATTCCGGTCTCCC", "DNA 2": "TGGTGGCTACGACGGGATT"}}, "note": "Residue numbers refer to the chain shown, from its start. The full ranking holds about 16,000 sequences; the median of “ka relative to ugcaugu” is about 0.0091, and the highest 2% start at about 0.032. The sample as a whole holds a higher share of the highest values than the screen did."}
{"biological_target": "T1, RBFOX1 RRM (Homo sapiens, UniProt Q9NWB1 109-208)", "T1 sequence": "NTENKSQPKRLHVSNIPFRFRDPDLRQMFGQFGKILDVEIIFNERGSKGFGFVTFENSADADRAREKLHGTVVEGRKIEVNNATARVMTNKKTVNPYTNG", "test": "EMSA; HiTS-Eq, 1 nM pool, 10 min; buffer printed only for the single-RNA assays: 10 mM Tris pH 7.5, 150 mM NaCl, 3.4 mM EDTA, 0.001% NP-40, 30 C", "conditions": "tags: His6 N-terminal (pET28a); label: 5' 32P", "method_in_brief": "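A pool of RNA with 7 randomized nucleotides, 5′-radiolabelled and with DNA-annealed flanks, was equilibrated at 1 nM for 10 min in 50 µL with purified RbFox RRM, wild type or mutant, across increasing protein concentrations. Free RNA was separated by 8% native PAGE, excised, reverse-transcribed, barcoded by PCR and sequenced. Relative association constants were obtained from read-count changes of each RNA species versus the control reaction and normalised to the cognate motif.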"}
{"binder": "B1", "binding signal": "0.027 KA relative to UGCAUGU"}
{"binder": "B2", "binding signal": "0.0409 KA relative to UGCAUGU"}
{"binder": "B3", "binding signal": "0.0257 KA relative to UGCAUGU"}
{"binder": "B4", "binding signal": "0.0256 KA relative to UGCAUGU"}
{"binder": "B5", "binding signal": "0.0153 KA relative to UGCAUGU"}
{"binder": "B6", "binding signal": "0.00615 KA relative to UGCAUGU"}
{"binder": "B7", "binding signal": "0.0176 KA relative to UGCAUGU"}
{"binder": "B8", "binding signal": "0.0377 KA relative to UGCAUGU"}
{"binder": "B9", "binding signal": "0.0351 KA relative to UGCAUGU"}
{"binder": "B10", "binding signal": "0.000316 KA relative to UGCAUGU"}
{"binder": "B11", "binding signal": "0.00261 KA relative to UGCAUGU"}
{"binder": "B12", "binding signal": "0.0165 KA relative to UGCAUGU"}
{"binder": "B13", "binding signal": "0.0124 KA relative to UGCAUGU"}
{"binder": "B14", "binding signal": "0.00282 KA relative to UGCAUGU"}
{"binder": "B15", "binding signal": "0.00784 KA relative to UGCAUGU"}
{"binder": "B16", "binding signal": "0.000399 KA relative to UGCAUGU"}
{"binder": "B17", "binding signal": "0.0145 KA relative to UGCAUGU"}
{"binder": "B18", "binding signal": "0.00524 KA relative to UGCAUGU"}
{"binder": "B19", "binding signal": "0.007 KA relative to UGCAUGU"}
{"binder": "B20", "binding signal": "0.0352 KA relative to UGCAUGU"}
{"binder": "B21", "binding signal": "0.0273 KA relative to UGCAUGU"}
{"binder": "B22", "binding signal": "0.0275 KA relative to UGCAUGU"}
{"binder": "B23", "binding signal": "0.0322 KA relative to UGCAUGU"}
{"binder": "B24", "binding signal": "0.0448 KA relative to UGCAUGU"}
{"binder": "B25", "binding signal": "0.0223 KA relative to UGCAUGU"}
{"binder": "B26", "binding signal": "0.0132 KA relative to UGCAUGU"}
{"binder": "B27", "binding signal": "0.0127 KA relative to UGCAUGU"}
{"binder": "B28", "binding signal": "0.0113 KA relative to UGCAUGU"}
{"binder": "B29", "binding signal": "0.00889 KA relative to UGCAUGU"}
{"binder": "B30", "binding signal": "0.0286 KA relative to UGCAUGU"}
{"binder": "B31", "binding signal": "0.00525 KA relative to UGCAUGU"}
